Results published in the OligoGym collection.
Also: reference of the scale not given here.

Each sequence was assayed against PGLYRP2 (assay: pooled miR-30 sensor sort-seq; sequence = guide strand). Settings: shRNA.
For TTAACAGAGATGCCTTGGGGTC, the sensor-assay potency score (higher = more potent) was -1.41. With TTCTCGTACGTCATGTCGGGCC the sensor-assay potency score (higher = more potent) was -0.387. Sequence TAGTCTCCAAGGATGACCCCAT has a sensor-assay potency score (higher = more potent) of -0.15. TTGGCTCATGCACTGAAGCTGG gave a sensor-assay potency score (higher = more potent) of -0.819. In the case of TCTGGGTCTGGGAACCTCGGAG, the sensor-assay potency score (higher = more potent) was -0.74. With ATCTCTTAGAGACACTCCTGGC the sensor-assay potency score (higher = more potent) was -0.911. Work on ATCTGCAGTGGTGACATCTGGA yielded a sensor-assay potency score (higher = more potent) of -0.549. TTCTGCCGTCGGAAGTTGCTGC was tested, and the sensor-assay potency score (higher = more potent) was -0.417. Work on TTTTGTAGCATCTGGAGTGTTG yielded a sensor-assay potency score (higher = more potent) of -0.0388. Sequence TAGCAATCCGAGTAGGATCCAG has a sensor-assay potency score (higher = more potent) of -0.509.

Each sequence was assayed against PGR in the same assay as above. Settings: shRNA.
TTCGTCTTCCAGCAGCTGCCGA showed a sensor-assay potency score (higher = more potent) of -0.877. For TTGAAGCTTGACAAACTCCTGT, the sensor-assay potency score (higher = more potent) was 0.608. For TTGTTTGACAAGATCATGCAAG, the sensor-assay potency score (higher = more potent) was -0.044. Sequence TTGACTTCGTAGCCCTTCCAAA has a sensor-assay potency score (higher = more potent) of -1.29. For TAGTTGATTAAGACTTGTCAGC, the sensor-assay potency score (higher = more potent) was -0.703. Sequence TTGATTAAGACTTGTCAGCAAA has a sensor-assay potency score (higher = more potent) of -0.954. TCAACTGTATGTCTTGACCTGG was tested, and the sensor-assay potency score (higher = more potent) was -0.016. Sequence TAACTTCAGACATCATTTCTGG has a sensor-assay potency score (higher = more potent) of -0.00174. In the case of TGTAAGTTGATAGAAACGCTGT, the sensor-assay potency score (higher = more potent) was 0.269. Sequence TTGTGTTGTCATGTCCTGCATA has a sensor-assay potency score (higher = more potent) of -0.728. For TAAGTTGATAGAAACGCTGTGA, the sensor-assay potency score (higher = more potent) was 0.39. TTCTTGGCTAACTTGAAGCTTG gave a sensor-assay potency score (higher = more potent) of -0.748.

Each sequence was assayed against PHACTR4 in the same assay as above. Settings: shRNA.
Work on TTCCAGTTGAGCCTAGTCGTTT yielded a sensor-assay potency score (higher = more potent) of -1.14. In the case of TTCATCTTCTTCATCTCGGTAC, the sensor-assay potency score (higher = more potent) was 0.467. Work on TTAAACCTCAGAATCTTCCTGG yielded a sensor-assay potency score (higher = more potent) of 0.724. TTTGATAACAATGTACCACTGT gave a sensor-assay potency score (higher = more potent) of 0.882. TTGACTGAGCTTTCTAGTGAGC gave a sensor-assay potency score (higher = more potent) of -0.776. Work on TTCTTTAACATGGCATCGCTTG yielded a sensor-assay potency score (higher = more potent) of -0.642. Work on TTCCTTTTTCTGATCTTCCTGC yielded a sensor-assay potency score (higher = more potent) of 0.429. Sequence TTTCGCATAGATATTTTCCGTT has a sensor-assay potency score (higher = more potent) of -0.285. With TTGATAACAATGTACCACTGTT the sensor-assay potency score (higher = more potent) was -0.00481. TTCATGAACCTCCATCTCGGAG was tested, and the sensor-assay potency score (higher = more potent) was -1.12. In the case of TCTTGAAGTACAATACACCAGG, the sensor-assay potency score (higher = more potent) was -0.827. With TTAGGTTGCAATATATTGCGTT the sensor-assay potency score (higher = more potent) was 0.996.

Each sequence was assayed against PHF15 in the same assay as above. Settings: shRNA.
In the case of TTGAACTTGACCTCATCGTTGT, the sensor-assay potency score (higher = more potent) was 0.744. Work on TTGTCCACCTCGTCGGTCTTGG yielded a sensor-assay potency score (higher = more potent) of -0.798. With TTGTCTGCTAATATAGTCCGCA the sensor-assay potency score (higher = more potent) was 0.0345. In the case of TTGACCTCATCGTTGTCTGCTA, the sensor-assay potency score (higher = more potent) was -0.147. In the case of TTCAATAAGTTTCATCTGCAGG, the sensor-assay potency score (higher = more potent) was -0.499.
